Assay outcomes from PubChem.
EBV gp42 block: blocks Epstein-Barr virus glycoprotein 42 binding; Fluorescence polarization binding assay, mP read-out; inhibition, % (tested at 21.74 µM); 220,000 compounds, 0.42% hits; AID 1085; in the data active means inhibition above about 50%
Target sequence (Q1HVG2 whole entry, looked up): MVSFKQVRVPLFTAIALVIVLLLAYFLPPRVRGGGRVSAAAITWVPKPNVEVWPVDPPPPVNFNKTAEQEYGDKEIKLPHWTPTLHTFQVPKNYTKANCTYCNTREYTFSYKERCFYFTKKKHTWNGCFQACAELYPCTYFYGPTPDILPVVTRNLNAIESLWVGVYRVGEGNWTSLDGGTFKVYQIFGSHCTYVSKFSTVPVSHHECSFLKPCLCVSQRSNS
MEX-5 binding: C. elegans MEX-5 TCR-2 RNA binding activity. MEX-5/FITC-TCR2 RNA binding, fluorescence polarization; active compounds read low. activity score (negative = inhibition of binding), % at 10 µM. 300,000 compounds, 0.38% hits;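 active means inhibition past about -25% in most replicates, and total fluorescence under double the plate's negative control median, limit read from the data; inconclusive means replicates evenly split on the limit, or fluorescence at least double controls; inactive means too little inhibition in most replicates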;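 further: 0% = DMSO and -100% = 5 µM competing unlabeled TCR2 RNA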
Bcl-xL primary: Bcl-xL (human) inhibition; Q07817; GST-Bcl-xL / FITC-Bim BH3 peptide fluorescence polarization; inhibition, % at 10.9 µM; 320,000 compounds, 0.7% hits; AID 2129;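 active means inhibition above the mean of all tested compounds plus 3 SD, cutoff set per campaign, cut at about 30% in these data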;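 further: 0% = DMSO wells and 100% = unlabeled Bim-BH3 peptide competitor; inhibitors lower millipolarization by displacing the labeled peptide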
MCL1 BIM primary: disrupts human MCL1 binding to BIM-BH3 peptide. inhibition, % at 10.9 µM. GST-MCL1 / FITC-Bim-BH3 fluorescence polarization. 320,000 compounds, 0.68% hits;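 active means inhibition above the mean inhibition of all tested compounds plus 3 SD, set per campaign, cut at about 40% in these data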;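 further: 0% = DMSO wells and 100% = unlabeled Bim-BH3 peptide control; higher means more loss of mP so more displacement of Bim peptide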
Target sequence (Q07820 whole entry, looked up): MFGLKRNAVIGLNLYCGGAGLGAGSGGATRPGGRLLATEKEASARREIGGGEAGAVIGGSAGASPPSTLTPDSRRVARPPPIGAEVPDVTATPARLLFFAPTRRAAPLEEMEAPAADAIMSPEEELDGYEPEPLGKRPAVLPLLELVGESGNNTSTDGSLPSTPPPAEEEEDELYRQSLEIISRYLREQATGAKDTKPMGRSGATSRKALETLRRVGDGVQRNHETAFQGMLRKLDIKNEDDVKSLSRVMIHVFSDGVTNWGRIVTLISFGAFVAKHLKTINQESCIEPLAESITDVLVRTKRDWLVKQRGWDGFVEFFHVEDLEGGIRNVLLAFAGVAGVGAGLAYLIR
GLD-1 RNA inh: GLD-1-TGE RNA interaction inhibition (C. elegans). Q17339. purified GLD-1 + fluorescein TGE RNA, fluorescence polarization. inhibition, % at 5.96 µM. 320,000 compounds, 0.44% hits. AID 2280;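 active means percent inhibition above a per-plate cutoff, the plate mean of test compounds plus 3 SD, cut at about 30% in these data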;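 further: 0% = DMSO wells with GLD-1 and probe and 100% = wells lacking GLD-1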
* = called active by the depositor; ? = inconclusive; . = not tested or not shown; + = active, no number. Compounds with a hit are over-represented: about 1.3% of the library has one in this group of screens.

SMILES	EBV gp42 block	MEX-5 binding	Bcl-xL primary	MCL1 BIM primary	GLD-1 RNA inh
CC(=O)N[C@@H](C)c1nc2ccccc2n1CCCN1CCN(c2nc(-c3ccc(C)cc3)cs2)CC1	.	2	6	4	2
Cc1cc[n+](-c2[nH]c(=O)sc2/C=N/N=C(\[O-])c2ccccc2)cc1	24	-10	26	35	25
Cc1c(S(=O)(=O)c2ccccn2)c(N)n(Cc2ccccc2)c1C	4	-2	55*	47*	22
Nc1nnc(CC(=O)N/N=C/c2cccc([N+](=O)[O-])c2)s1	-12	2	8	3	0
Cc1ccc(NC2=NCC(=O)N2C2CCCC2)c(C)c1	-2	2	2	7	6
CS(=O)(=O)Oc1ccc2c(c1)O/C(=C\C=C\c1ccccc1)C2=O	-7	-42*	9	9	28
CSc1nc(O)c(C(c2ccc(F)cc2)c2c(O)nc(SC)[nH]c2=O)c(=O)[nH]1	.	2	1	8	0
Cc1n[nH]c(C)c1Sc1ccccc1N=Cc1cc(Cl)cc([N+](=O)[O-])c1O	6	-51*	5	4	-1
CCOc1ccc(OCCNCc2ccc(OC(C)C(=O)N(C)C)c(OCC)c2)cc1 (centres undefined)	.	-3	0	-1	-8
COc1ccc(CNC(=O)c2cnc3cc(C)ccn3c2=O)cc1	-9	-28*	4	5	-20
COc1ccc(C2=CC(c3ccco3)n3ncnc3N2)cc1 (centres undefined)	88*	.	.	.	.
NC(=O)CC[C@@H]1NC(=O)[C@@H]2CCCN2C(=O)c2cc([N+](=O)[O-])cc(I)c2NCCC[C@@H](C(N)=O)NC1=O	-15	.	2	-7	2
O=C(COC(=O)c1ccc(NS(=O)(=O)c2cccs2)cc1)NCc1ccco1	67*	-1	7	21	4
CCc1ccc(/C=C2\Oc3cc(OS(C)(=O)=O)ccc3C2=O)cc1	-1	-1	-3	-2	2
Cc1cccnc1NC(=O)Cn1nc(-c2ccccc2)oc1=S	-3	.	-6	-17	1
O=C(c1ccccc1)c1ccc2c(c1)OCCCO2	68*	0	3	9	3
OCCCNc1ncnc2sc3c(c12)CCN(Cc1ccccc1)C3	.	-28*	23	16	-21
CC(=O)c1cc2c(O)c(O)ccc2o1	-18	0	34*	24	10
CC(=O)Nc1ccc(NC2=Nc3ccccc3N3C2=Nc2c(c(C)nn2-c2ccccc2)C3c2ccccc2)cc1 (centres undefined)	71*	-8	-6	-4	1
CCOc1ccc(NC(=O)/C(C#N)=C/c2ccc(N3CCCC3)c(C)c2)cc1	94*	.	-23	-46	-40
CC(C)NC(=O)c1cc(-c2ccco2)nn1-c1ccc(Cl)cc1	.	0	6	18	0
O=C(Cc1cccc([N+](=O)[O-])c1)Nc1ccc(C(=O)N2CCCCC2)cc1	.	.	.	.	1
COc1cc(C(CCN2CCCC2)c2c(OC)cc(OC)c3c(-c4ccccc4)cc(=O)oc23)cc(OC)c1OC (centres undefined)	-8	-48*	-3	-7	2
O=C(CN1C(=O)S/C(=C\c2ccccc2)C1=O)NNC(=O)c1ccccc1O	2	-2	5	10	3
O=C1C2CC=CCC2C(=O)N1Cc1nnc(-c2ccccc2Br)o1 (centres undefined)	-2	2	4	8	-3
SMILES	EBV gp42 block	MEX-5 binding	Bcl-xL primary	MCL1 BIM primary	GLD-1 RNA inh
CC(=O)OCCNc1cc(N2CCN(C)CC2)c2noc3c2c1C(=O)c1ccccc1-3	12	.	.	.	.
Cc1cccc(-n2ccnc2SCC(=O)Nc2nccs2)c1	5	2	-1	-4	-2
Cn1cc(C=O)c2ccccc21	7	0	5	3	6
O=C(OC[C@H]1O[C@@H](OC(=O)c2cc(O)c(O)c(OC(=O)c3cc(O)c(O)c(O)c3)c2)[C@H](OC(=O)c2cc(O)c(O)c(OC(=O)c3cc(O)c(O)c(O)c3)c2)[C@@H](OC(=O)c2cc(O)c(O)c(OC(=O)c3cc(O)c(O)c(O)c3)c2)[C@@H]1OC(=O)c1cc(O)c(O)c(OC(=O)c2cc(O)c(O)c(O)c2)c1)c1cc(O)c(O)c(OC(=O)c2cc(O)c(O)c(O)c2)c1	.	.	55*	76*	90*
CCCCC1(C)OC(=O)C(=Cc2ccc(N(CC)CC)cc2)C(=O)O1 (centres undefined)	75*	?	-13	-22	-5
CC1OC(Oc2c(-c3cc(O)c(O)c(O)c3)oc3cc(O)cc(O)c3c2=O)C(O)C(O)C1O (centres undefined)	0	-48*	.	.	.
COc1cccc(NC2CC(=O)N(CCc3ccccc3)C2=O)c1 (centres undefined)	-3	0	-1	-3	-5
CCCNC(=O)c1ccc2c(=O)c(O)c(-c3ccc(F)cc3)[nH]c2c1	-15	-90*	6	2	8
COc1ccc(C(=O)NCCn2cc(SCC(=O)Nc3nnc(C)s3)c3ccccc32)cc1	-26	1	-1	0	3
COc1ccccc1Cn1c(=S)[nH]c2cc(C(=O)N3CCCC3)ccc2c1=O	.	2	-5	-6	2
CCOc1cc(/C=C2/NC(=O)N(Cc3ccccc3F)C2=O)ccc1O	6	1	3	0	-5
O=C(Cc1cccc(F)c1F)NC1CCCN(Cc2ccc(Cl)cc2)C1 (centres undefined)	.	2	7	2	-2
CN=C1S/C(=C\c2cn(CC(=O)OC)c3ccccc23)C(=O)N1C	-10	-28*	-2	-2	-17
COC(=O)CC1=C(C(=O)OC)C(c2ccncc2)C(C#N)=C(N)O1 (centres undefined)	0	-1	10	2	5
O=C(N/N=C/c1cc(Cl)cc([N+](=O)[O-])c1O)NC12CC3CC(CC(C3)C1)C2	52*	2	0	12	5
CCn1c(C)c(C2=CCN(S(=O)(=O)c3ccccc3)CC2)c2ccccc21	-3	1	20	-1	32*
O=C(NNC(=O)c1cccc(-n2cccc2)c1)c1ccccc1	.	.	2	4	4
CCOc1ccc(-c2nn(-c3ccccc3)cc2/C=C2\SC(=S)N(C3CCS(=O)(=O)C3)C2=O)cc1 (centres undefined)	69*	-31*	0	3	0
Cc1c2ccccc2cc[n+]1CCCS(=O)(=O)[O-]	-3	0	8	5	-1
C[C@H](CO)N1C[C@H](C)[C@@H](CN(C)S(=O)(=O)c2ccccc2)Oc2c(NC(=O)C3CCCCC3)cccc2C1=O	.	.	.	.	6
CC1(C)CC(=O)C2=C(C1)OC(N)=C(C#N)C2c1ccc[nH]1 (centres undefined)	-3	-3	33*	26	8
Cc1cc(-c2ccc(N3CCOCC3)cc2)nc2ccccc12	56*	-4	18	20	-93
N#Cc1ccc[n+](CC(=O)c2ccc(Cl)cc2)c1	.	-4	33*	40	16
O=c1oc2ccc3ccccc3c2cc1-c1nc2ccccc2o1	.	-76*	15	5	6
COc1ccc(-c2c(C#N)c(N)nc3sc(C(=O)c4ccccc4)c(N)c23)cc1	81*	-3	4	7	0
CN(C)CCCN1C(=O)c2cccc3c(Br)ccc(c23)C1=O	77*	?	35*	39	22
COC(=O)CCCN1C(=O)c2cccc3cccc(c23)C1=O	.	0	8	5	1
CCN(CC)c1ccc2cc(S(=O)(=O)c3ccc(C)cc3)c(=O)oc2c1	142*	-77*	-8	-24	-39
O=S(=O)(Cc1ccc(Cl)cc1)N1CCN(c2ncccn2)CC1	.	3	4	5	3
